Data taken from the supplement of paper PMC3545927.
Some of the results follow. No count for the full screen is at hand.

Target: furin, P09958
Assay: furin cleavage Z-score vs untreated control; higher = more cleavage, active = 3.5 or more, inactive = 1 or less, 8 variable residues between constant flanks
Summary of the method: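 Furin cleavage was scored on 8-mer peptides joined to a cDNA oligonucleotide and bound to magnetic beads at the N-terminus. Digestion with purified furin (1:10 enzyme:substrate, 0.01 ml, 50 mM HEPES pH 7.5, CaCl2, NaCl) lasted 7.5, 15 or 30 min. Freed DNA was tagged with adapters by PCR, sequenced and counted; the cleavage Z-score is the lowess-adjusted log count versus furin-free reactions, scaled by median absolute deviation.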

Chain of furin, P09958 (P09958 whole entry): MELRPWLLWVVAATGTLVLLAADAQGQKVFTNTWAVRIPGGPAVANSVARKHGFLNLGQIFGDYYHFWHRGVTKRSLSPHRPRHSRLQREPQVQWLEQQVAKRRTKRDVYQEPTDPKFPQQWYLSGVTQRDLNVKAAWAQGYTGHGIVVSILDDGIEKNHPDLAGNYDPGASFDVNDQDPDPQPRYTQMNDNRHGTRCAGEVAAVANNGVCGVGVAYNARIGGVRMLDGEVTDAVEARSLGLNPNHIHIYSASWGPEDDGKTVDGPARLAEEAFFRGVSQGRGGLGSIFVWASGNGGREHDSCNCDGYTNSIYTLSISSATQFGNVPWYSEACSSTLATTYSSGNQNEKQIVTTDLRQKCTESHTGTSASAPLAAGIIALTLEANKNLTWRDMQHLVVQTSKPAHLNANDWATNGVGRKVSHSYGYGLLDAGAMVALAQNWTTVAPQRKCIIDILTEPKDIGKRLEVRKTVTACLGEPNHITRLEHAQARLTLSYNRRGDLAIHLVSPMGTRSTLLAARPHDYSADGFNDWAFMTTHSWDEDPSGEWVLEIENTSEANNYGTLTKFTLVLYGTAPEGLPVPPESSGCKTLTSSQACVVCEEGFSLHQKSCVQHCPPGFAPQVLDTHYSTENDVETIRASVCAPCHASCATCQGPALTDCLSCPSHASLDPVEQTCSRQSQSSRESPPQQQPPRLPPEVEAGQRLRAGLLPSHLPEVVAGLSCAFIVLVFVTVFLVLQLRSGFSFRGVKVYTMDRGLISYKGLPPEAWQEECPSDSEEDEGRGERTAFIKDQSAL

| Sequence | furin cleavage Z-score (7.5 min) | furin cleavage Z-score (15 min) | furin cleavage Z-score (30 min) |
| --- | --- | --- | --- |
| CAYREVPCHRAGNASASA [HC2429] | 1.27 | -0.258 (inactive) | -1.27 (inactive) |
| CACNDSLNTGAGNASASA [HC375] | -1.58 (inactive) | 0.314 (inactive) | -2.54 (inactive) |
| CAVVCCSMAYAGNASASA [HC2063] | 0.877 (inactive) | 1.72 | 0.58 (inactive) |
| CADRSRGKRFAGNASASA [FS-410] | 7.7 (active) | 10.3 (active) | 8.8 (active) |
| CAKKIRGKRFAGNASASA [FS-672] | 6.75 (active) | 8.84 (active) | 7.44 (active) |
| CATTPSSGSWAGNASASA [HC55] | -0.371 (inactive) | -0.739 (inactive) | -0.54 (inactive) |
| CAVVCCSMSYAGNASASA [HC94] | 0.423 (inactive) | 0.141 (inactive) | 0.568 (inactive) |
| CADEVDGVDEAGNASASA [CS2] | -0.934 (inactive) | -0.925 (inactive) | -0.54 (inactive) |
| CAPCTPLPAPAGNASASA [HC1195] | -0.0603 (inactive) | -1.7 (inactive) | -1.53 (inactive) |
| CAHLKRRVRSAGNASASA [FS-793] | 11.8 (active) | 10.6 (active) | 9.61 (active) |
| CAPKSRIVRSAGNASASA [FS-369] | 14.9 (active) | 13.8 (active) | 11.4 (active) |
| CADRSRRVRSAGNASASA [FS-1190] | 12.9 (active) | 12.1 (active) | 9.2 (active) |
| CAHLKRDTEDAGNASASA [FS-2863] | -0.885 (inactive) | 0.879 (inactive) | -0.411 (inactive) |
| CALELRRVRSAGNASASA [FS-605] | 0.493 (inactive) | 1.94 | 2.52 |
| CASAGRHVRSAGNASASA [FS-1408] | 8 (active) | 10.8 (active) | 7.16 (active) |
| CAPLRRFWRSAGNASASA [FS-1602] | -0.433 (inactive) | -0.244 (inactive) | 0.194 (inactive) |
| CASAGHTVSGAGNASASA [HC356] | -0.221 (inactive) | -0.0745 (inactive) | 0.22 (inactive) |
| CAFSSRDERSAGNASASA [FS-588] | -0.242 (inactive) | -1.07 (inactive) | -1.76 (inactive) |
| CAVVCCSCSYAGNASASA [HC2060] | -1.87 (inactive) | -2.14 (inactive) | -0.914 (inactive) |
| CAVNCCSMSYAGNASASA [HC2021] | 0.193 (inactive) | 1.19 | -0.734 (inactive) |
| CAMEYCSQHLAGNASASA [HC1709] | 1.22 | 0.203 (inactive) | 0.301 (inactive) |
| CAAVGRRVRSAGNASASA [FS-12] | 9.92 (active) | 9.75 (active) | 7.92 (active) |
| CAVVGTTDRSAGNASASA [HC418] | 0.937 (inactive) | 1.04 | 0.404 (inactive) |
| CASEARMVRSAGNASASA [FS-1079] | 1.59 | 3.05 | 3.76 (active) |

| Sequence | furin cleavage Z-score (7.5 min) | furin cleavage Z-score (15 min) | furin cleavage Z-score (30 min) |
| --- | --- | --- | --- |
| CANIVDVQYLAGNASASA [HC508] | -0.996 (inactive) | -0.739 (inactive) | -1.04 (inactive) |
| CAVWARPDYNAGNASASA [HC1304] | 0.568 (inactive) | -0.706 (inactive) | -1.06 (inactive) |
| CASTAAQTFLAGNASASA [HC692] | -0.854 (inactive) | -1.17 (inactive) | 0.0229 (inactive) |
| CAREKRDSVCAGNASASA [FS-1851] | 1.11 | -0.614 (inactive) | 2.31 |
| CAREKRHRKKAGNASASA [FS-2007] | -1.19 (inactive) | -0.208 (inactive) | -0.665 (inactive) |
| CAREKKDVLAAGNASASA [FS-2484] | 0.263 (inactive) | 0.353 (inactive) | 1.5 |
| CAREKRDVQPAGNASASA [FS-1693] | 10.8 (active) | 12.3 (active) | 8.99 (active) |
| CAREKRQAKHAGNASASA [FS-2255] | 8.15 (active) | 10.9 (active) | 9.4 (active) |
| CAPTYSWGENAGNASASA [HC423] | 0.499 (inactive) | -1.13 (inactive) | 0.237 (inactive) |
| CAGQARWKRPAGNASASA [FS-656] | 0.0361 (inactive) | 0.0218 (inactive) | -0.505 (inactive) |
| CALTTSCGNTAGNASASA [HC1513] | 0.0451 (inactive) | -1.21 (inactive) | -0.123 (inactive) |
| CAYSQRWKRTAGNASASA [FS-904] | 8.92 (active) | 9.32 (active) | 7.56 (active) |
| CALTYRAKRTAGNASASA [FS-1033] | 10.2 (active) | 12 (active) | 9.3 (active) |
| CALTDPSHITAGNASASA [HC1248] | -1.48 (inactive) | 0.964 (inactive) | -1.35 (inactive) |
| CALQGREQLTAGNASASA [FS-1882] | 0.515 (inactive) | -3.14 (inactive) | -0.352 (inactive) |
| CALQRRWKRTAGNASASA [FS-685] | 12.5 (active) | 11.8 (active) | 10 (active) |
| CAYSWGENDTAGNASASA [HC424] | -0.162 (inactive) | -1.61 (inactive) | 0.0496 (inactive) |
| CAGIVPAKSVAGNASASA [HC408] | -0.985 (inactive) | 0.152 (inactive) | 0.898 (inactive) |
| CASTPCSAILAGNASASA [HC2544] | 1.05 | 1.22 | 0.242 (inactive) |
| CARWRRVAVGAGNASASA [FS-2846] | 0.992 (inactive) | 1.04 | 3.3 |
| CARWRRSAPGAGNASASA [FS-2111] | 8.14 (active) | 8.62 (active) | 5.76 (active) |
| CARWRRHQEGAGNASASA [FS-3132] | 0.592 (inactive) | 1.08 | 1.98 |
| CARWRRSDILAGNASASA [FS-3133] | 1.69 | 5.44 (active) | 6.95 (active) |
| CASTPCSATLAGNASASA [HC2558] | 0.0385 (inactive) | -0.233 (inactive) | -0.615 (inactive) |
